Laboratory results taken from PubChem BioAssay (NCATS).
Records with an inconclusive call do not appear. Unmarked numbers belong to inactive results. Activity calls are given as the source filed them. Calls come from the whole dose curve; as a rule, active = well fitted cell-killing curve with a large enough effect; inconclusive = small, poorly fitted or top-dose-only effect; inactive = flat fitted curve, though single readings scatter.

assay: qHTS of pediatric cancer cell lines to identify multiple opportunities for drug repurposing: Primary screen for TC32 cells (AID 1347089); conditions: TC32 Ewing sarcoma viability, CellTiter-Glo luminescence, 48 h; series mostly up to 45.8 µM; activity change, negative = cytotoxic: at the top concentration; note: nearly all actives have a fitted effect of over 60% in size
Source text: Drug repurposing or repositioning has been offered as a strategy for drug development in oncology programs. This approach has special potential for childhood cancers and other rare or orphan diseases, where the expected return on new drug development has been a disincentive to pharmaceuticals.
In this project we exploit the poly-pharmacology of drugs to discover new indications via phenotypic screening of a panel of 19 well-characterized cell lines derived from solid tumors seen in children and adolescents. The goal is to identify approved drugs with previously unrecognized anticancer properties that has the potential to reveal new mechanisms and biological processes involved in carcinogenesis or drug resistance. We employed a titration-based paradigm (quantitative high-throughput screening or qHTS), where all compounds were tested at multiple concentrations for their effect on cell viability. Concentration-response curves (CRCs) were derived directly from the primary screen, and both potency and efficacy values were used to identify compounds with robust bioactivity profiles. We screened the NIH Chemical Genomics Center (NCGC) Pharmaceutical Collection (NPC) and Mechanism Interrogation Plate (MIPE) small molecule collections of approved and investigational compounds against these cell lines; and measured metabolically active cells after 48 hours of compound treatment as a proxy for cell viability.
Assay Submitter: Nathalia J. Martinez, National Center for Advancing Translational Sciences, National Institutes of Health, Rockville, MD, USA; email: natalia.martinez@nih.gov
[1] Shen, M et al. Quantitative high-throughput phenotypic screening of pediatric cancer cell lines identifies multiple opportunities for drug repurposing. Oncotarget 2017 Dec 19;9(4):4758-4772. PMID 29435139.
The cells were obtained from University of North Carolina (UNC), Pediatric Preclinical Testing Program (PPT), and Coriell Institute (CI).
qHTS cell viability assay:
Cells were assayed in growth media at a density of 500-1,000 cells/well. Five microliters of cells were dispensed into 1,536-well, white, solid-bottom, TC-treated plates (Greiner Bio One) using a multidrop dispenser and incubated at 37 degrees C, 5% CO2, under a humidified atmosphere for 5 hours. Twenty-three nanoliters of compounds and controls (neutral control DMSO or positive control bortezomib at final concentration of 2.3 uM) were subsequently transferred by Kalypsys pintool. For primary screens, the MIPE collection was tested at 11-point dilutions (final concentrations range from 0.78 nM to 46 µM) and the NPC collection at 8-point dilutions (final concentrations range from 0.59 nM to 46 µM). Compounds tested in follow-up screens were assayed at 11-point dilutions. Cells were incubated for 48 hours, followed by addition of 3 uL of CellTiter-Glo (Promega). After a 15min incubation at room temperature, samples were analyzed for luminescence intensity using a ViewLux High-throughput CCD imager equipped with clear filters.
% is set by controls: 0 for no effect and ±100 for the full control effect; potency is the fitted concentration of half-maximal effect.

| SMILES | Potency | activity change, negative = cytotoxic |
| --- | --- | --- |
| CC(C)(C)c1cnc(CSc2cnc(NC(=O)C3CCNCC3)s2)o1 | 1310 nM (active) |  |
| CCOc1cc2ncc(C#N)c(Nc3ccc(F)c(Cl)c3)c2cc1NC(=O)C=CCN(C)C | 18600 nM (active) |  |
| CC(C)(O)c1cc2nc(-c3cnc(N)nc3)nc(N3CCOCC3)c2s1 | 466 nM (active) |  |
| CCc1cc2c(cc1N1CCC(N3CCOCC3)CC1)C(C)(C)c1[nH]c3cc(C#N)ccc3c1C2=O |  | -14.9% |
| O=C(O)[C@H](Cc1c[nH]c2ccccc12)N1C(=O)c2ccccc2C1=O |  | 8.24% [at 92.2 µM] |
| Nc1nc(Nc2ccc(S(N)(=O)=O)cc2)nn1C(=O)c1c(F)cccc1F | 14700 nM (active) |  |
| C1Cc2[nH]nc(-c3nn[nH]n3)c2C1 |  | 5.65% |
| COc1ccc(C=Cc2cc(OC)c(OC)c(OC)c2)cc1O | 0.4 nM (active) |  |
| COc1ccc2c(c1)CC[C@@H](CN(C)CC(=O)O)[C@H]2c1ccccc1 | 3700 nM (active) |  |
| COc1cc(C(=O)NS(=O)(=O)c2ccccc2C)ccc1Cc1cn(C)c2ccc(NC(=O)OC3CCCC3)cc12 |  | -4.53% |
| CC(=O)SC[C@@H](C)C(=O)N1CCC[C@H]1C(=O)N[C@@H](Cc1ccccc1)C(=O)O |  | 7.76% |
| Cc1nc(Nc2n[nH]c3c2CN(C(=O)N[C@H](CN(C)C)c2ccccc2)C3(C)C)c2sccc2n1 | 739 nM (active) |  |
| O=C(Cc1ccc(-c2ccc(OCCN3CCOCC3)cc2)cn1)NCc1ccccc1 | 117 nM (active) |  |
| CN1CC[C@@H](c2c(O)cc(O)c3c(=O)cc(-c4ccccc4Cl)oc23)[C@@H](O)C1 | 466 nM (active) |  |
| CNC(=O)CN1CCC(Oc2cc3c(Nc4cccc(Cl)c4F)ncnc3cc2OC)CC1 | 930 nM (active) |  |
| CC(C)(C)c1cc(C(C)(C)C)c(NC(=O)c2c[nH]c3ccccc3c2=O)cc1O |  | 10.2% |
| CCC(=C(c1ccccc1)c1ccc(OCCN(C)C)cc1)c1ccccc1 |  | 6.1% |
| CC1COC2(CCN(c3nc(=O)c4cc(C(F)(F)F)cc([N+](=O)[O-])c4s3)CC2)O1 (stereo not given) |  | 7.88% |
| Cc1cc(Nc2cc(N3CCN(C)CC3)nc(Sc3ccc(NC(=O)C4CC4)cc3)n2)n[nH]1 | 930 nM (active) |  |
| Nc1ccn([C@@H]2CS[C@H](CO)O2)c(=O)n1 |  | 11.8% [at 92.2 µM] |

| SMILES | Potency | activity change, negative = cytotoxic |
| --- | --- | --- |
| Nc1nc(NCCNc2ncc(-n3ccnc3)c(-c3ccc(Cl)cc3Cl)n2)ccc1[N+](=O)[O-] |  | 3.27% |
| Cc1cc(N2CCOCC2)cc2[nH]c(-c3c(NC[C@@H](O)c4cccc(Cl)c4)cc[nH]c3=O)nc12 | 739 nM (active) |  |
| Cc1[nH]c2ccccc2c1CCNCc1ccc(C=CC(=O)NO)cc1 | 1650 nM (active) |  |
| C[C@@H](Oc1cc(-c2cnn(C3CCNCC3)c2)cnc1N)c1c(Cl)ccc(F)c1Cl | 20800 nM (active) |  |
| C[C@]12CC[C@H](O)CC1=CCC1C2CC[C@]2(C)C(n3cnc4ccccc43)=CCC12 (stereo not given in full) |  | 1.79% |
| CCCCCCCCCC(=O)N[C@@H](Cc1c[nH]c2ccccc12)C(=O)N[C@H](CC(N)=O)C(=O)N[C@@H](CC(=O)O)C(=O)N[C@@H]1C(=O)NCC(=O)N[C@@H](CCCN)C(=O)N[C@@H](CC(=O)O)C(=O)N[C@H](C)C(=O)N[C@@H](CC(=O)O)C(=O)NCC(=O)N[C@H](CO)C(=O)N[C@@H]([C@@H](C)CC(=O)O)C(=O)N[C@@H](CC(=O)c2ccccc2N)C(=O)O[C@@H]1C |  | 15.5% |
| COCCn1c2c([n+](Cc3cnccn3)c1C)C(=O)c1ccccc1C2=O | 65.8 nM (active) |  |
| CCN1CCN(Cc2ccc(-c3cc4c(N[C@H](C)c5ccccc5)ncnc4[nH]3)cc2)CC1 | 117 nM (active) |  |
| CC(=O)Nc1sc2c(c1-c1nc3ccccc3s1)CNC2 |  | 2.18% |
| C[C@H]1C[C@@H]2[C@@H]([C@@H](O)C[C@@]3(C)[C@H]2CC[C@]3(O)C(=O)CO)[C@@]2(C)C=CC(=O)C=C12 |  | 13.7% |
| C=CC(=O)N1CCC[C@@H](n2nc(-c3ccc(Oc4ccccc4)cc3)c3c(N)ncnc32)C1 |  | 12.4% |
| CC1(C)OC2=C(C(=O)c3ccccc3C2=O)[C@H](NCc2ccccc2)[C@H]1O | 18600 nM (active) |  |
| COc1ccc2c(OCc3nnc4ccc(-c5ccccc5)nn34)ccnc2c1 |  | 10.2% |
| CN1c2cc(O)c(N=NC(N)=O)cc2CC1S(=O)(=O)O (stereo not given) |  | 4.64% |
| COc1cc(=C2C=c3ccccc3=N2)[nH]c1=Cc1[nH]c(C)cc1C |  | -16.7% |
| CCOC(=O)C1=C(C)NC2=C(C(=O)CC(C)(C)C2)C1c1ccc(-c2ccccc2)cc1 (stereo not given) |  | 8.1% |
| COc1cc2c(Nc3ccc(NC(=O)c4ccccc4)cc3)ncnc2cc1OCCCN1CCOCC1 | 3700 nM (active) |  |
| O=C(O)CO.[NH2-].[NH2-].[Pt+2] |  | 18% |
| OCc1ccc(-c2ccc(-c3ccc(CO)s3)o2)s1 |  | -9.18% |
| Cc1c(C)n(Cc2ccc(-c3ccccc3C(=O)O)cc2)c2ccc(C(=O)N[C@@H](C)c3ccc([N+](=O)[O-])cc3)cc12 |  | 13.2% |
